An excerpt weighted towards active compounds, which were near 27% of everything screened.
Cav3 T inh: inhibitors of human Cav3.2 T-type calcium channel; O95180; Cav3.2-expressing cells, Fluo-4 calcium fluorescence FDSS; hits give low values; B-score at 10 µM; actives 4% (n = 100,000);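 active means single-dose well whose peak fluorescence ratio is a statistical outlier from its plate by either plate-standardised score or position-corrected B-score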
CYP2C9 act: CYP2C9 (human) activation. activation factor at 5 µM. P11712. recombinant CYP2C9, luciferin-H conversion, luminescence; hits give high values; factor 1 = untreated enzyme, 0 = blocked. actives 1.4% (n = 96,000);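 active means activation factor of 2 or more for CYP2C9 at a 5 µM dose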
CYP2C19 inh: human CYP2C19 inhibition; P33261; CYP2C19 Supersomes, luciferin-H EGE luminescence, 30 min; inhibition, % at 5 µM; actives 21% (n = 96,000); AID 778;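 active means CYP2C19 inhibition above a set limit at 5 µM in the primary screen, cut at about 50% in these data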
Target sequence (P33261 whole entry, looked up): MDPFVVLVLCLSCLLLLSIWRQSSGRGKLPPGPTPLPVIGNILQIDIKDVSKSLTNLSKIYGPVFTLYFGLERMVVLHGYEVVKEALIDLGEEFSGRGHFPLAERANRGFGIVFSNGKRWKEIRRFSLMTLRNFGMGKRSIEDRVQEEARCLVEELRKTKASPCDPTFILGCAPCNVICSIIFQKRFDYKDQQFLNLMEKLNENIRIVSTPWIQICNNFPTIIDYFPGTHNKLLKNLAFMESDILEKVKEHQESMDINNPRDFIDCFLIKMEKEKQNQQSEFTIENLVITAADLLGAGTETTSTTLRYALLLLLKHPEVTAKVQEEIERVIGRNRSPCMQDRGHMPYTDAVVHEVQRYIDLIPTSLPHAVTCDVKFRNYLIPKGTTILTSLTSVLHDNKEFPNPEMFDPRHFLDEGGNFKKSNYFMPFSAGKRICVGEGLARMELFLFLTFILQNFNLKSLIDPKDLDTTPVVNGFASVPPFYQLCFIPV
CYP2C9 inhib: inhibitors of human CYP2C9; inhibition, % at 5 µM; actives 20% (n = 96,000); CYP2C9 Supersomes, luciferin-H conversion, luminescence; P11712;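 active means blocking of liver enzyme CYP2C9 beyond about 50% at 5 µM, limit read from the data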
CYP2C19 act: cytochrome P450 2C19 (human) activation | AID 1025 | recombinant CYP2C19, luciferin-H EGE luminescence; hits give high values; 0 = fully inhibited enzyme, 1 = untreated enzyme | 96,000 tested, under 10 active | activation factor at 5 µM;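 active means activation factor of at least 2 at 5 µM in the primary screen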
A number is an active result; – = inactive; · = not tested or not shown.

SMILES | Cav3 T inh | CYP2C9 act | CYP2C19 inh | CYP2C9 inhib | CYP2C19 act
CCn1c(SCC(=O)Nc2ccc3c(c2)OCO3)nc2c(c1=O)SC(C)C2 (stereo not given) | – | – | 69 | 84 | –
CCOC(=O)c1c(C)noc1CP(=O)(c1ccccc1)c1ccccc1 | – | · | · | · | ·
Cc1oc(-c2ccccc2)cc1C(=O)Nc1ccc(N(C)C)cc1 | – | – | – | – | –
COc1ccc(S(=O)(=O)n2nc(OC(C)=O)cc2N)cc1 | – | · | · | · | ·
CCCCN1C(=O)/C(=C/C=C2\N(C)c3ccccc3C2(C)C)SC1=S | -4.66 | – | – | – | –
CCc1ccc(CCC(=O)Nc2nnc(CC)s2)o1 | – | – | – | – | –
COc1ccc(-c2noc(CCN3C(=O)c4ccccc4C3=O)n2)cc1OC | – | – | – | – | –
COc1cc(OC)cc(OCC(O)Cn2cnc3cc(C)c(C)cc32)c1 (stereo not given) | · | – | 85 | 57 | –
CC1CCCN(S(=O)(=O)c2ccc(NC(=O)Cn3nnc(-c4ccccc4F)n3)cc2)C1 (stereo not given) | – | – | 62.0 | 99.3 | –
Cc1ccc(OCCSc2ncnc3nc[nH]c23)cc1 | – | – | 73.0 | 53.8 | –
CC(C)Nc1nc(Cl)nc(NNC(=O)C(C)Oc2ccccc2)n1 (stereo not given) | – | – | – | – | –
Cc1sc2ncnc(N3CCOCC3)c2c1C | – | – | – | – | –
Cc1ccc(S(=O)(=O)N2CCOC2CNC(=O)C(=O)NCc2cccnc2)cc1 (stereo not given) | – | · | · | · | ·
OC(C#Cc1ccccn1)c1cccs1 (stereo not given) | – | – | – | – | –
Cc1cccc(-c2oc(C)c(C)[n+]2[O-])c1 | – | – | – | – | –
O=c1c2ccccc2oc2ncccc12 | – | – | – | – | –
O=S(=O)(c1ccc(Cl)cc1)N1CCN(C2CCN(Cc3ccccc3)CC2)CC1 | – | – | – | – | –
CC(=O)Nc1ccc(S(=O)(=O)NCCc2ccc(S(N)(=O)=O)cc2)cc1 | – | – | – | – | –
O=C(Cc1cccc2ccccc12)N/N=C/c1ccc(Sc2nc3ccccc3s2)o1 | – | – | – | 75.9 | –
O=C(c1cc(-c2ccco2)nn1-c1cccc(Cl)c1)N1CCCCC1 | -5.88 | – | 63.5 | 86.7 | –
Cn1c(C(=O)OC(C(=O)NC2CCCCC2)c2cccnc2)cc2sccc21 (stereo not given) | – | – | 96 | 74 | –
O=C(NCCN1CCN(Cc2ccccc2Cl)CC1)Nc1ccccc1 | – | – | – | – | –
C=CCn1c(SCc2ccccc2C#N)nnc1-c1ccccc1O | – | – | 98.4 | – | –
C=C(C)C(=O)Nc1cccc(C2=NOC3(C2)C[C@H](C(N)=O)N(C(=O)c2ccccc2C(=O)c2ccccc2)C3)c1 (stereo not given in full) | – | · | · | · | ·
CCCCC(CC)C(=O)NCc1ccccc1OC (stereo not given) | – | – | 53 | – | –
SMILES | Cav3 T inh | CYP2C9 act | CYP2C19 inh | CYP2C9 inhib | CYP2C19 act
CCC1(c2ccccc2)NC(=O)N(CC(=O)Nc2cccc(C#N)c2)C1=O (stereo not given) | – | – | 71 | – | –
COC(=O)c1c(-n2c(C)cc(C=O)c2C)sc2c1CCCC2 | – | · | · | · | ·
CCOC(=O)C(C(=O)Nc1cccc(C)c1)C1CCCCC1 (stereo not given) | – | – | 82 | 55 | –
CN(CC(=O)N1CCN(c2ccccn2)CC1)S(=O)(=O)c1ccc(Br)cc1 | – | – | 63 | – | –
Cc1cccc(NC(=O)C2=C(O)c3ccccc3N(C)S2(=O)=O)c1 | – | – | – | – | –
Cc1ccccc1-n1c(Cn2c(=O)sc3ccccc32)nnc1SC(C)C | – | · | · | · | ·
CCc1ccc(OCCNC(=O)c2ccccc2SCc2ccc(F)cc2)cc1 | · | – | 51 | 50 | –
O=C(CCc1ccc(S(=O)(=O)N2CCOCC2)cc1)Nc1nc(COc2ccccc2)cs1 | · | – | – | 85.0 | –
O=c1[nH]c(Cn2nnc(-c3ccccc3)n2)nc2scc(-c3ccccc3)c12 | – | – | – | 82.0 | –
CCOC(=O)C1CCCN(C(=O)c2ccccc2Oc2ccccc2)C1 (stereo not given) | – | – | 87 | 99 | –
O=C(COC(=O)c1ccc(S(=O)(=O)N2CCOCC2)cc1)NC1CCCC1 | – | – | – | – | –
COCOc1ccc(C=O)c(OCOC)c1 | – | · | · | · | ·
Cc1cccc(N2CCN(C(=O)Cc3ccc(Br)cc3)CC2)c1C | – | – | 70 | – | –
COC(C/C=C/[C@@H](O)[C@H](C)OCc1ccccc1)OC | – | · | · | · | ·
O=P(O)(c1ccc(Cl)cc1)c1ccc(Cl)cc1 | – | – | – | – | –
CCCCNC(=O)CSc1nnc(-c2c[nH]c3ccccc23)n1CC1CCCO1 (stereo not given) | – | – | 53 | – | –
O=C(Nc1nnc(-c2ccccc2Cl)o1)c1cccnc1 | – | – | – | 82.1 | –
COC(=O)c1cc(=O)nc2scc(C)n12 | – | · | · | · | ·
COc1ccccc1/C=C/CN1CC(C)OC(C)C1 (stereo not given) | – | – | – | – | –
CC(=O)C1=C(C)NC(SCSc2ccccc2)=C(C#N)C1c1cccnc1 (stereo not given) | – | – | 82.6 | 65.8 | –
CCN(C(=O)c1cnc(N2CCN(c3ncccn3)CC2)c2ccccc12)c1cccc(Cl)c1 | -6.63 | – | 97.2 | 84.8 | –
CCOC(=O)c1c(NC(=O)CSc2ncn[nH]2)sc(C)c1C | – | – | 72.9 | 85.3 | –
N#Cc1ccccc1NC(=O)CSc1nnc(-c2ccc(F)cc2)n1-c1ccccc1 | · | – | 63 | – | –
COc1cccc(NS(=O)(=O)c2ccc3c(c2)CCCN3C(C)=O)c1 | – | – | 96 | 56 | –
O=C(NC1CCCCC1)C(c1ccc(F)cc1)N(C(=O)c1cccs1)c1ccc2c(c1)OCO2 (stereo not given) | – | – | – | – | –
SMILES | Cav3 T inh | CYP2C9 act | CYP2C19 inh | CYP2C9 inhib | CYP2C19 act
CCc1ccc(C(=O)c2ccccc2C(=O)O)s1 | – | – | – | – | –
Cc1ccc(-n2c(=O)[nH]cc(C(=O)N3CCc4ccccc43)c2=O)cc1C | – | – | – | – | –
Cc1nn(-c2ccccc2)c(C)c1/C=N/NC(=O)c1cc(-c2ccccc2)n[nH]1 | – | – | 70 | 86 | –
Cc1ccc(N2C(=O)C3C(C2=O)C2C=CC3C23CC3)cc1 (stereo not given) | – | – | – | – | –
Cc1nc(NC(=O)c2cc3c(C)nn(-c4ccccc4)c3s2)sc1C(=O)Nc1ccccc1 | · | – | – | 59 | –
CN1CCc2c(n(CC(O)CN3C(=O)c4ccccc4S3(=O)=O)c3ccccc23)C1=O (stereo not given) | – | · | · | · | ·
c1cncc(-c2noc(C34CC5CC(CC(C5)C3)C4)n2)c1 | – | – | 83 | – | –
CC(NCc1ccc2c(c1)OCO2)C(=O)NC1CCCc2ccccc21 (stereo not given) | – | – | – | – | –
CC(=O)C1=C(C)NC(SCC(=O)c2ccc(-c3ccccc3)cc2)=C(C#N)C1c1cccnc1 (stereo not given) | – | – | 95.5 | 86.0 | –
CN(Cc1ccccc1)C(=O)CCS(=O)(=O)c1ccc2c(c1)n(C)c(=O)c(=O)n2C | -4.9 | – | – | – | –
Cc1nnc(C)n1N1C(=O)c2cccc3cccc(c23)C1=O | · | – | 62.4 | 81.1 | –
COc1cccc(OCc2nc3ncc(Br)cc3[nH]2)c1 | – | – | 53.6 | – | –

High-throughput results: PubChem BioAssay, several laboratories
